# FMDV antiviral = foot and mouth disease virus antiviral activity. FMDV antiviral cell-based qHTS. Potency, µM (doses to about 57.9 µM), most hits filed as inhibitors. 410,000 compounds, 1.2% hits. AID 1159524; calls by dose curve; tested in HEK293T cells; further: read-out not given here; nearly all actives have a fitted effect of over 45% in size
# Lassa entry inh = blocks Lassa virus binding to or entry into cells; Potency, µM (doses to about 37.9 µM), actives largely listed as inhibitors; Lassa virus pseudotype entry inhibition, cell reporter; 300,000 compounds, 1.2% hits; calls by dose curve; tested in HEK293 cells; further: nearly all actives have a fitted effect of over 50% in size
# HCV inh = HCV inhibition | Huh7.5.1 HCVcc-Cre infection, luciferase reporter, 44 h | Potency, µM (highest dose often 41.8 µM), most hits filed as inhibitors | 340,000 compounds, 3.4% hits | AID 651820; active means well fitted inhibition curve with a large enough effect; inconclusive means small, poorly fitted or top-dose-only effect, or another doubt; inactive means no such curve, though single readings can be large or run the other way
#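 Cells (1,000/well) were plated 4 h before compound, then infected with HCVcc-Cre virus (~0.5 moi). After 44 h further culture, infection was read as luciferase luminescence following a 15 min substrate incubation at room temperature.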
# HCMV antiviral = inhibitors of human cytomegalovirus | HFF cells, HCMV-luciferase reporter, 72 h; hits give low values | activity change, negative = inhibition, % at 57.5 µM | 410,000 compounds, 4.5% hits; in the data active means activity change below about -60%; inconclusive means no clear call, values can overlap the other calls; inactive means above about -39%
#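 After 16 h attachment at 37C, HFF cells received test compound and HCMV-luciferase (1 PFU/cell); reporter luminescence read 72 h later, data normalized against buffer-only and known inhibitor Salinomycin.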
# Marburg entry inh = inhibitors of Marburg virus binding or cell entry | Marburg virus pseudotyped entry inhibition, cell reporter | 300,000 compounds, 1.8% hits | Potency, µM (doses to about 37.8 µM), usual class: inhibitors; calls by dose curve; tested in HEK293 cells
# Numbers stand for hits; n = inactive; u = inconclusive; x = no result given. Rows were chosen to be rich in hits. Some 7.9% of all compounds tested hit in one or more screens of this group.
SMILES,FMDV antiviral,Lassa entry inh,HCV inh,HCMV antiviral,Marburg entry inh
CCN(C(=O)CSc1nnc(-c2ccc(F)cc2)n1C)C1CCS(=O)(=O)C1 (stereo not given),n,n,n,n,n
COc1cccc(CNC(=O)c2cc3c(C)nc4ccccc4c3o2)c1,22µM,x,6.3µM,u,x
N#CC1=C(N)OC2=C(CC/C2=C\c2ccccc2)C1c1ccccc1 (stereo not given),17.8µM,n,n,n,u
Cc1nc2cc(NC(=O)[C@@H]3C[C@@H](Sc4ccccn4)CN3Cc3ccccc3)ccc2s1,n,x,x,x,x
O=C1C2C3C=CC(C3)C2S(=O)(=O)C2C3C=CC(C3)C12 (stereo not given),n,x,x,n,x
CCCCC(=O)Nc1nc2ccc3nc(C)sc3c2s1,n,x,7.94µM,n,x
COc1cc([N+](=O)[O-])c(OC)cc1Nc1ccccc1C(=O)O,x,x,x,n,x
C=CCNC(=O)[C@H]1C=C(OC)C(=O)C[C@H]2c3ccccc3C[C@]12C,x,x,x,x,n
O=C(NNC(=S)NCc1ccccc1)c1ccc2c(c1)OCO2,n,n,n,-65.1,n
Cc1nn(-c2ccccc2)c(C)c1NC(=O)COC(=O)CC(C)c1ccccc1 (stereo not given),n,n,u,-63,n
Cc1ccc(NC(=O)CCn2nc(C)c(S(=O)(=O)N3CCCCC3)c2C)cc1Cl,n,n,x,n,x
O=C(c1ccc2c(c1)OCO2)C1CCCN(C2CCN(CCc3ccccc3)CC2)C1 (stereo not given),n,u,3.55µM,n,7.08µM
Cc1cccc(N(CC(=O)NCCSc2nc3ccccc3s2)S(=O)(=O)c2ccccc2)c1,x,x,n,x,n
O=C(CN1CCN(c2ccccc2O)CC1)Nc1cc(S(=O)(=O)N2CCCC2)ccc1Cl,n,x,11.2µM,n,x
CN(C)c1ccc(-c2n(C)c3ccccc3[n+]2C)cc1,x,u,8.9µM,-97,u
C/C(=N\Nc1cc(C)nc(-c2ccccc2O)n1)c1ccccc1O,n,x,11µM,n,x
Cc1csc(CN(C)C(=O)c2sc3ncnc(NCC4CCCO4)c3c2C)n1 (stereo not given),n,x,x,x,x
COc1ccc(OC(F)(F)F)cc1CC1(C)C(=O)Nc2ccc(-c3ccsc3)cc21 (stereo not given),n,x,x,-82,x
CCOC(=O)C1(Cc2cccc(F)c2)CCN(Cc2cn(CC)nc2C)CC1,n,n,u,n,u
O=C(Nc1cc(Sc2ccccn2)cc([N+](=O)[O-])c1)c1cccc(F)c1,32µM,u,u,-67,u
Cc1cc2c(Nc3ccc(O)cc3)ncnc2s1,n,n,u,-68.9,n
Cc1ccc(S(=O)(=O)NN2C(=O)c3ccccc3NC2c2ccccn2)cc1 (stereo not given),n,u,u,n,7.9µM
CC(CCN1CCCCc2nc(C)c(C)cc21)=NO[C@H](C)c1cn([C@@H]2COC[C@@H]2O)nn1,x,x,x,x,n
CC(=O)C1=C(O)C(=O)N(Cc2ccccc2)C1c1ccc(F)cc1 (stereo not given),n,x,n,-76.6,x
O=S(=O)(NC1c2cccc3cccc(c23)C1Sc1ncccn1)c1ccc(Cl)cc1 (stereo not given),n,u,u,-71.6,u
SMILES,FMDV antiviral,Lassa entry inh,HCV inh,HCMV antiviral,Marburg entry inh
CCOC(=O)c1cnc(SCC(=O)Nc2cc(OC)cc(OC)c2)nc1N,n,n,u,-60,n
CCS(=O)(=O)c1nc(S(=O)(=O)c2ccc(Cl)cc2)c(N2CCN(C)CC2)s1,n,x,n,-77.3,x
O=S(=O)(NC1=NCCCCC1)c1ccc(Cl)cc1Cl,n,x,n,n,x
CCN(CC)C(=O)C1CCCN(C(=S)Nc2cccc3ccccc23)C1 (stereo not given),n,n,n,n,n
COc1ccc(C(=O)NCCn2cc(SCc3cccc(F)c3)c3ccccc32)cc1OC,17.8µM,u,x,u,u
COc1ccc(S(=O)(=O)NC(=O)C2(C)CCN2C(=O)Cc2cc(F)ccc2F)cc1 (stereo not given),n,x,x,n,x
Oc1ccc(-c2csc(Nc3ncccn3)n2)cc1O,n,u,11µM,n,u
Cn1ncc2c(Nc3ccccc3Cl)nc(Nc3ccccc3Cl)nc21,n,n,6.3µM,n,u
Cc1nc2ccccc2n1C(c1cccnc1)c1nc2ccccc2[nH]1 (stereo not given),n,x,x,-79,x
CCN1CCCC1CNC(=O)c1cnn(-c2ncc(C)c(-c3ccc(F)cc3)n2)c1C(C)C (stereo not given),n,x,x,x,x
CCCn1cc(CN2CCC(Oc3ccc(C(=O)N4CCCC4)cc3)CC2)c(C)n1,n,x,n,n,x
COc1ccc(NC(=O)Cn2nnc(-c3nc(-c4ccncc4)no3)c2N)cc1OC,n,n,x,n,x
C/C(=N\Nc1ccc(Cl)cc1)c1ccccn1,n,n,x,n,u

# Source: PubChem BioAssay (National Center for Advancing Translational Sciences (NCATS))
